Compound activity as filed in PubChem.
Shown are actives, neighbours in structure and some others; about 4% of the full set was active somewhere.
Mtb bLac sens: beta-lactam sensitization of Mtb H37Rv. inhibition, % at 25 µM. AID 434955. M. tuberculosis H37Rv growth with meropenem, percent inhibition. 330,000 compounds, 0.27% hits;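 note: growth measured after seven days incubation then overnight dye step; 0% = bacteria only wells and 100% = bacteria with antibiotic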
Rv3671c protease: Rv3671c (M. tuberculosis) protease inhibition; 320,000 compounds, 0.048% hits; P9WHR9; inhibition, % at 5.96 µM; in the data active = inhibition above about 38%;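 note: extracellular domain of Rv3671c used as enzyme; 0% = enzyme with DMSO and 100% = no enzyme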
Target sequence (P9WHR9 whole entry, looked up, the tested form may be a part): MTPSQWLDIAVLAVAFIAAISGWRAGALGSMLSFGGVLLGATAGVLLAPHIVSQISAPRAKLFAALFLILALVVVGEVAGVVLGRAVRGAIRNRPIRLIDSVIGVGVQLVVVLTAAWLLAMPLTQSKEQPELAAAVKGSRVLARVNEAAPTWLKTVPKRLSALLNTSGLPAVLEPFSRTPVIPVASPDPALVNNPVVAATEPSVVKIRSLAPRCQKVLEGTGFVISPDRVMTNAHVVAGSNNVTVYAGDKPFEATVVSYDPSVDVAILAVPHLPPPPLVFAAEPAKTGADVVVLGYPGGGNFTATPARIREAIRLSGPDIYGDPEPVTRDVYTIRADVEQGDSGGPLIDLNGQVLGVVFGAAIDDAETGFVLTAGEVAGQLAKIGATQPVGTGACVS
RecA splice inh: inhibitors of M. tuberculosis RecA intein splicing | P9WHJ3 | cell-free RecA intein splicing, fluorescence | inhibition, % (test concentration not listed) | 290,000 compounds, 0.75% hits | AID 2221; in the data active = inhibition above about 30%; inconclusive = no clear call, values can overlap the other calls;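 note: 0% = vehicle wells and 100% = reference inhibitor control wells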
GDH-TPI inh: counter-screen for M. tuberculosis FBA inhibitors: GDH-TPI coupled enzymes | AID 588335 | 360,000 compounds, 1.2% hits | inhibition, % at 4.8 µM | GDH-TPI coupled enzyme counterscreen, NADH absorbance; in the data active = inhibition above about 30%;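 note: 0% = DMSO wells and 100% = wells lacking the enzyme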
Mtb UGM inh: inhibitors of M. tuberculosis UDP-galactopyranose mutase; P9WIQ1; purified UGM, fluorescence polarization probe displacement; inhibition, % at 10 µM; 320,000 compounds, 0.06% hits; in the data active = inhibition above about 10%, passing the limit was not always enough; inconclusive = no clear call, values can overlap the other calls
Mtb FBA inh: inhibits M. tuberculosis FBA enzyme | AID 588726 | purified M. tuberculosis FBA, fluorescence read-out | inhibition, % at 1 µM | 360,000 compounds, 2.3% hits | P9WQA3; in the data active = inhibition above about 27%;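 note: 0% = vehicle and 100% = reference inhibitor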
GFP chromo cs: counter-screen GFP chromophore formation inhibition; AID 434968; cell-free GFP chromophore formation, fluorescence; 2,100 compounds, 83% hits; shares compounds with RecA splice inh; EC50, µM
* marks the source's active call; other numbers are inactive results; u = inconclusive; x = not tested or not shown. Unless noted, the rule behind the calls is not given here.

SMILES	Mtb bLac sens	Rv3671c protease	RecA splice inh	GDH-TPI inh	Mtb UGM inh	Mtb FBA inh	GFP chromo cs
NS(=O)(=O)c1ccc(N=Nc2ccc(=O)[nH]c2O)cc1	-1.9	-44.8	72.6*	2.2	2.3	-25.0	10*
O=C(OCn1ncc(Br)c(Br)c1=O)c1ccc(F)cc1	100.1	-4.7	72.6*	-0.8	-2.8	0.0	2.18*
Cn1nc(-c2ccccn2)nc2c(=O)n(C)c(=O)nc1-2	99.4	-193.9	95.1*	-17.5	-1.2	-22.1	0.41*
Cc1ccc(-c2cc(NC(=O)CCl)n(-c3ccccc3)n2)cc1	99.7	-4.0	72.7*	4.9	0.8	-1.9	33*
CCOC(=O)C(C(=O)OCC)c1cc(Br)c2noc3c2c1C(=O)c1ccccc1-3	99.6	-1.4	82.1*	2.5	-0.2	3.8	3.3*
Cc1ccn2c(CC(C)(C)C)c(-c3ccc(F)cc3)nc2c1	x	x	x	-5.2	x	3.1	x
CCNC(=O)C1(C)CCCN1Cc1c(F)cccc1F (stereo not drawn)	x	x	x	1.3	x	0.3	x
FC(F)(F)c1ccc2c(c1)N(CCCN1CCN(CCCl)CC1)c1ccccc1S2	-1.1	2.6	63.3*	-5.9	1.6	12.4	17.2*
COc1ccccc1N1CCN(CC(=O)c2c(C)[nH]c3cc(C)ccc23)CC1	8.6	-6.7	8.7	0.0	-0.7	-3.6	>38
CCCCCC(=O)Nc1cccc2ccccc12	98.4	-16.4	7.2	-1.2	-2.5	-2.3	x
COc1ccc(-n2cc(C#N)c(=O)[nH]c2=O)cc1	-7.5	-2.5	-1.3	5.0	0.2	2.0	x
CCCCC[n+]1ccn(-c2nc3ccccc3nc2[N-]S(=O)(=O)c2ccccc2)c1	-14.8	-0.7	-31.9	6.9	-1.9	19.9	x
COc1ccc(-c2[nH]c(-c3ccc(F)cc3)nc2SCC(=O)NCc2ccco2)cc1OC	-0.8	-6.8	2.7	12.5	-2.5	4.1	x
O=C(N/N=C1\C/C(=N\NC(=O)c2ccncc2)c2ccccc21)c1ccncc1	99.8	-42.4	94.6*	-2.9	0.3	-1.9	1.15*
CCc1nc(Nc2ccc3c(c2)OCO3)c2oc3ccccc3c2n1	10.9	10.2	5.0	16.8	-1.2	6.2	x
CN(C)/C=C/C(=O)c1ccc2noc(-c3ccc(F)cc3)c2c1	4.6	-9.0	30.7*	14.6	2.0	-2.6	>38
COc1ccc(/C=C2\SC(=S)N(CCCC(=O)Nc3ccc(O)cc3)C2=O)cc1	80.6	-3.9	40.1*	25.3	-0.2	-4.7	>38
Cc1ccc(C(=O)NCC(=O)N(C)Cc2ccc(Cl)cc2Cl)s1	x	x	x	0.0	x	1.4	x
COc1ccc(-c2nc3ccc(C)cn3c2Cc2ccc(C)cc2)cc1OC	x	x	x	x	x	26.9	x
CC(C)NC(=O)C(=O)NNC(=O)C12CC3CC(CC(C3)C1)C2	x	-0.8	0.2	-5.8	0.7	1.4	x
CCc1c(C)c2ccc(OCC(=O)OC(C)C)c(C)c2oc1=O	u	0.5	1.2	3.7	-1.8	11.4	x
CCc1cccc(CC)c1NC(=S)NCc1ccc2c(c1)OCO2	-9.8	5.2	2.0	-6.7	3.0	1.5	x
N#Cc1ncc(Cc2ccccc2)nc1C#N	9.2	4.3	81.7*	-8.6	-0.9	2.9	5.05*
COC1=CC(=O)C(O)=C(CCCCCCC/C=C/CCCCCCCC2=C(O)C(=O)C=C(OC)C2=O)C1=O	-1.2	16.1	75.8*	8.8	-0.3	2.1	2.08*
Cc1c(NC(=O)c2cccc(NC(=O)COc3ccccc3C#N)c2)c(=O)n(-c2ccccc2)n1C	x	x	x	1.8	x	2.8	x
SMILES	Mtb bLac sens	Rv3671c protease	RecA splice inh	GDH-TPI inh	Mtb UGM inh	Mtb FBA inh	GFP chromo cs
O=C(CCl)N1CCCC1c1ccc2c(c1)OCCO2 (stereo not drawn)	99.5	-8.6	73.6*	-6.1	1.6	-1.2	33*
CC(=O)N1CCN(c2ccc(NC(=O)c3cccc(F)c3)cc2)CC1	x	x	x	7.1	x	-0.4	x
O=C1C(Cl)=C(Nc2ccc3cn[nH]c3c2)C(=O)c2ccccc21	61.4	-26.9	89.5*	13.0	4.2	-2.1	1.52*
CCn1c(COc2cccc3ccccc23)nnc1SCC(N)=O	4.1	-3.2	2.6	-7.5	-0.4	-1.4	>38
CCCc1cc(=O)oc2c(CN3CCCC3)c(O)ccc12	-7.8	0.1	-80.0	20.1	-0.5	x	x
CC(CNc1ccccc1O)C(=O)O (stereo not drawn)	-2.1	-14.1	50.4*	1.9	3.2	0.2	17.4*
COc1cccc(/C=C2\SC(=S)N(CCCC(=O)N3CCCC3)C2=O)c1	70.9	-2.9	32.9*	23.2	-0.2	-0.2	>38
Nc1ccc2nc(-c3cccc(-c4nc5ccc(N)cc5[nH]4)n3)[nH]c2c1	3.9	1.3	11.3	18.2	-2.7	-0.8	x
COC(=O)c1cccc(NC(=S)N2CCOCC2)c1	2.2	2.1	4.8	6.3	0.2	-0.8	x
CC(C)=CCC1=C(OCC(=O)O)C(=O)c2ccccc2C1=O	3.0	-57.5	62.6*	-6.6	0.6	-1.9	12*
O=C(NCc1ccccc1)c1nc(S(=O)(=O)Cc2ccccc2)ncc1Cl	1.2	-14.9	77.4*	9.6	-2.0	3.2	16.7*
C=CCOc1c(CNc2nccs2)cccc1OCC	28.8	-4.3	5.7	3.8	-3.7	-0.7	x
CCCOc1ccc(N2C(=O)CC(SC(=N)N3N=C(c4ccccc4)CC3c3ccccc3)C2=O)cc1 (stereo not drawn)	88.3	-5.8	2.5	-1.9	2.4	1.8	x
COc1ccc(CNC(=O)c2nc(S(=O)(=O)Cc3ccccc3)ncc2Cl)cc1	4.5	1.3	81.9*	-1.7	0.5	4.6	14.8*
Cc1ccc2c(CN3C(=O)NC(C)(c4ccc5c(c4)OCO5)C3=O)cc(=O)oc2c1 (stereo not drawn)	-9.5	2.2	1.5	17.8	2.5	3.4	x
Cc1ccc(C)c(S(=O)(=O)N2CCN(C(C(=O)Nc3ccc(F)cc3)c3ccccc3)CC2)c1 (stereo not drawn)	-5.1	-44.5	0.8	8.6	1.1	2.6	x
O=C1C(Cl)=C(N2CCOCC2)C(=O)N1c1ccccc1F	8.6	1.5	x	9.4	-2.0	0.2	7.2*
O=C(c1cnn2c(C(F)(F)F)cc(-c3ccco3)nc12)N1CCCCCC1	3.0	-6.6	-17.8	16.6	1.5	2.6	x
C[C@H](CO)N1C[C@H](C)[C@@H](CN(C)Cc2ccc3c(c2)OCO3)Oc2c(NC(=O)C3CC3)cccc2C1=O	-5.6	-3.0	x	6.7	-1.6	8.6	x
O=C(Cc1ccccc1)c1c[nH]c(C(=O)C(Cl)(Cl)Cl)c1	-1.5	-4.7	69.4*	-13.8	-1.1	-1.1	36.7*
COC(=O)c1c(NC(=O)/C=C/C(=O)O)sc(C)c1-c1ccc(C(C)C)cc1	8.2	-1.1	77.5*	14.8	1.2	2.9	13.2*
C=CCN(CC=C)C(=O)COC(=O)c1ccc(Sc2ncn[nH]2)c([N+](=O)[O-])c1	4.5	1.2	2.0	5.7	1.7	0.3	x
CCCNC(=O)C(Cc1ccc(Br)cc1)NC(=O)c1ccc(C#N)cc1 (stereo not drawn)	-2.9	-3.9	x	4.0	-3.2	2.5	x
